Source: PubChem (several laboratories)
Rows were chosen to be rich in hits. Some 3.3% of all compounds tested hit in one or more screens of this group.
14-3-3 Bad inh: inhibitors of 14-3-3 zeta/Bad binding, primary screen, biochemical, TR-FRET, bovine 14-3-3 zeta. 14-3-3 protein zeta/delta (Bos taurus), P63103. TR-FRET 14-3-3zeta/Dy647-pBad peptide displacement, 1 h. inhibition, % at 21.7 µM. actives 0.71% (n = 220,000). AID 781, 2007;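 active means inhibition above about 70%, limit read from the data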;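 further: 0% = full 14-3-3 plus peptide FRET controls and 100% = background without 14-3-3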
Target sequence (P63103 whole entry, looked up): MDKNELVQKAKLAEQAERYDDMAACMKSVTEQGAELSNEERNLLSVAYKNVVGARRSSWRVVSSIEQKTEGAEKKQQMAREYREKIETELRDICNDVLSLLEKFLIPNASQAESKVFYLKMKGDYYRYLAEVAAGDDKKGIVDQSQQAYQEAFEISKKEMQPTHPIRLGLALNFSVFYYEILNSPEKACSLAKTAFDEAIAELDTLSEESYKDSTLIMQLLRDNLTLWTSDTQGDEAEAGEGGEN
Mcl1-Noxa inh: Mcl-1/Noxa binding inhibitors, primary screen, biochemical, TR-FRET, 1536-well. Induced myeloid leukemia cell differentiation protein Mcl-1 (Homo sapiens), Q07820. TR-FRET Mcl-1/Noxa peptide binding, 2 h. inhibition, % at 21.7 µM. actives 1.5% (n = 220,000);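 active means compounds that cut the protein-peptide binding signal by more than 50% relative to plate controls in a single-dose test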;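 further: His-tagged Mcl-1 with rhodamine Noxa BH3 peptide and terbium anti-His antibody; 0% = Mcl-1 plus Noxa peptide wells and 100% = peptide-only wells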
Target sequence (Q07820 whole entry, looked up): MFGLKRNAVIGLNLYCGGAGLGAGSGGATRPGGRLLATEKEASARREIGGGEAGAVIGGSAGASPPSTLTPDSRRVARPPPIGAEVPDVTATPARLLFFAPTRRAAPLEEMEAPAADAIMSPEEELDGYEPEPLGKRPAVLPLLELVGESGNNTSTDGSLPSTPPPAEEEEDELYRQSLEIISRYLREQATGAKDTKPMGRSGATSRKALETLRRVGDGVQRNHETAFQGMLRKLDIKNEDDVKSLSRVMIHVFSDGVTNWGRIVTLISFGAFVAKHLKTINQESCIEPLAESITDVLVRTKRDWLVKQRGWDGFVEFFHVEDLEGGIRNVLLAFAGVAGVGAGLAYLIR
eIF4E 4G PPI: eIF4E–eIF4G protein interaction inhibitors, primary screen, biochemical, uHTS, TR-FRET, eIF4GI fragment | TR-FRET eIF4E-eIF4GI(517-606) binding, 2 h | inhibition, % at 21.7 µM | actives 0.37% (n = 220,000) | Eukaryotic translation initiation factor 4E (Mus musculus) + Eukaryotic translation … | AID 782, 2007;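 further: 0% = full FRET control wells and 100% = background wells lacking eIF4GI fragment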
Mcl1-Bid inh: Mcl-1/Bid binding inhibitors, primary screen, biochemical, TR-FRET, 1536-well. Induced myeloid leukemia cell differentiation protein Mcl-1 (Homo sapiens), Q07820. TR-FRET Mcl-1/Bid-Dy647 peptide binding. inhibition, % at 21.7 µM. actives 0.97% (n = 220,000);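 active means compounds that cut the binding signal by more than half at the single screening dose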;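 further: His-tagged Mcl-1 with europium anti-His antibody binding Bid BH3 peptide; 0% = Mcl-1 plus peptide wells and 100% = peptide-only wells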
p47phox inh: p47phox/p22phox peptide binding inhibitors, primary screen, biochemical, uHTS, NADPH oxidase regulatory subunit | Neutrophil cytosol factor 1 (Homo sapiens), P14598 | AID 1274, 2008 | actives 0.53% (n = 220,000) | fluorescence polarization, 2 h | inhibition, % at 24.7 µM;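 further: 0% = p47phox with labelled peptide and 100% = labelled peptide alone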
Mcl-1 Bim block: inhibitors of Bim peptide binding to Mcl-1, primary screen, biochemical, bead-based flow cytometry, multiplex; Induced myeloid leukemia cell differentiation protein Mcl-1 (Homo sapiens), Q07820; Bim peptide-Mcl-1 binding; inhibition, % at 10 µM; actives 0.1% (n = 190,000); in the data active means inhibition above about 40%;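 further: 0% = no compound tracer wells and 100% = peptide blocker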
The depositor's hits bear a star; nt = no result shown; [ ] = dose if it differs, or a comment.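 How the source made its calls, unless noted: active means inhibition above about 30% (limit read from the data); inactive means the rest.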

SMILES	14-3-3 Bad inh	Mcl1-Noxa inh	eIF4E 4G PPI	Mcl1-Bid inh	p47phox inh	Mcl-1 Bim block
O=S1(=O)NC(=NCCOCCO)c2ccccc21	-3	-12	3	-37	-1	1
O=C1c2ccccc2C(=O)N1CC(=O)N1c2ccccc2Sc2ccc(C(F)(F)F)cc21	-19	-8	6	25	-8	-9
Cc1ccc(C(=O)CSc2ncnc3sc4c(c23)CCCC4)cc1	-6	-38	33*	-8	-3	-3
CC(=O)Nc1ccc(S(=O)(=O)NCCSc2ccccn2)cc1	39	14	47*[fluorescence artefact?]	8	-60	3
CC(=O)Nc1cccc(OCC(=O)Nc2sccc2C(N)=O)c1	1	52*	3	0	-12	nt
Cc1ccc(S(=O)(=O)NCCCN2CCOCC2)cc1C	18	13	3	-18	-5	1
CCOc1ccc(/C=C2\SC(=S)NC2=O)cc1OC	-10	21	-5	-17	-38	2
O=C(Oc1ccc(NC2=C(Cl)C(=O)c3ccccc3C2=O)cc1)c1ccc([N+](=O)[O-])cc1	25	92*	6	70*	24	-2
COc1cccc2c1nc(C)c1cc(C)oc12	-1	-43	6	99*	-7	-2
COc1ccc(S(=O)(=O)N2CCCC(C(=O)NCc3ccc4c(c3)OCO4)C2)cc1 (centres undefined)	3	11	-2	-24	-5	nt
NC1=NC(c2ccccc2)N=C(Nc2ccccc2)N1 (centres undefined)	-5	-1	4	-14	-9	nt
O=c1c2ccccc2sn1-c1nccs1	-28	23	68*	-56	104*	-1
CCC(C)N1CC(C(=O)NC2CCCCC2)CC1=O (centres undefined)	nt	nt	nt	nt	nt	3
CC(C)c1ccc(S(=O)(=O)/N=C2/C=C(Sc3ncn[nH]3)C(=O)c3ccccc32)cc1	79*[fluorescence artefact?]	105*	21	49	50*	27
COc1ccc(/C(O)=C2/C(=O)C(=O)N(c3ncccn3)C2c2ccc(F)cc2)cc1 (centres undefined)	2	7	-3	-29	1	nt
COc1ccc(/C=C/C(=O)NCC(=O)N/N=C/c2cc(Br)ccc2OC)cc1	5	-22	-1	6	101*	-4
CCOC(=O)c1c(CSc2ccccc2)n(C)c2cc(Br)c(OCC(O)CNC(CO)(CO)CO)cc12 (centres undefined)	-16	20	-32	30	42*	nt
CCOc1ccc(-n2nc3c(=S)[nH]nc(C)c3c2C)cc1	-3	2	-6	-103	-8	0
CC(=O)Nc1sc(N/N=C\c2ccc(O)cc2)nc1-c1cccs1	4	104*	1	-71	-10	nt
COc1ccc(C2CC(=O)c3cnc(NC(=O)c4cc(OC)cc(OC)c4)nc3C2)cc1 (centres undefined)	-2	-33	1	-11	-26	-9
O=C1/C(=C/c2cccs2)Sc2ccccc21	-9	38	-4	10	-1	75*
O=C(CCc1nc2ccccc2s1)NC1CCOC1=O (centres undefined)	3	11	2	-1	1	nt
O=[N+]([O-])c1ccc2c(OCc3nnc(-c4ccccc4Br)o3)ncnc2c1	8	61*	3	6	-8	nt
CCCC(=O)Nc1ccc(Cl)c(NC(=O)c2cccnc2Cl)c1	-9	-5	1	0	1	0
O=C(NCCc1ccncc1)c1ccccc1F	1	-5	61*	-3	-7	1
SMILES	14-3-3 Bad inh	Mcl1-Noxa inh	eIF4E 4G PPI	Mcl1-Bid inh	p47phox inh	Mcl-1 Bim block
Cc1cccc(NC(=O)Cn2c(O)c(N=NC(=O)c3ccccc3O)c3ccccc32)c1	59	66*	16	66*	33*	-1
O=C(NC1(C(F)(F)F)N=C2SCCN2C1=O)c1cccnc1 (centres undefined)	-13	-3	6	-5	1	-1
CCCCCc1cc(=O)oc2c(C(CCN3CCCC(C)C3)c3ccc4c(c3)OCO4)c(OC)cc(OC)c12 (centres undefined)	8	7	4	-60	33*	nt
CCOC(=O)N1CCN(C(=O)COc2ccc3c(c2)C(=O)CC2(CCN(C(C)=O)CC2)O3)CC1	95*	-14	-2	-5	-4	0
O=C(O)CCN1C(=O)/C(=C\c2ccncc2)SC1=S	-15	-8	-7	-36	-2	0
CCOC(=O)C1(Cc2ccccc2Cl)CCN(C(=O)c2cnccn2)CC1	-5	16	3	-25	5	23
Cc1cc2nc(C)n(CCCNC(=O)Nc3ccc(F)cc3)c2cc1C	-5	28	3	0	-12	0
Cc1nc(SCC(O)CCl)c([N+](=O)[O-])[nH]1 (centres undefined)	2	7	0	4	-4	-2
Cc1ccc(CNC(=O)c2cc3c(C)nc4ccccc4c3o2)cc1	26	-58	0	27	9	7
CS(=O)(=O)c1ccc(C(=O)OCC(=O)NC(=O)C2CCCCC2)cc1[N+](=O)[O-]	3	0	-2	-3	-2	0
CC1(c2ccc(Cl)cc2Cl)OCC(Cn2ccnc2)O1 (centres undefined)	41	23	-1	80*	-12	1
O=C(N/N=C/c1ccc(OC(=O)c2ccc3c(c2)OCO3)cc1)c1cncc(Br)c1	71*	-103	-3	-26	-18	-35
O=c1c2ccccc2nc(/C=C/c2cccnc2)n1Cc1ccccc1	94*	31	92*	91*	8	2
Cc1cnc(C(=O)Oc2c(C)ccc(C)c2C)cn1	-2	-4	0	-14	-2	-1
Cn1cnnc1SCC(=O)Nc1sc2c(c1C(N)=O)CCC2	16	100*	19	-64	-28	-1
CCN(CC)c1ccc(/C=N/Nc2cccc(C)c2)c(O)c1	2	40	5	79*	-4	17
